Measurements as given in PubChem BioAssay (NCI).
“And” between values parts separate entries of the source, which are not always exact repeats. Identical values can stand only once. Compounds without any hit were thinned out: in the full panel of roughly 83,000, 20% have a hit.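 Treatment: one concentration, 48 hours, 96-well format. Scoring: percent growth, with anything below 10 considered active.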 The source made the active and inactive calls.

Columns and labels:
Experiment in all cases: NCI-60 one-dose screen, 48 h (100 = growth as untreated, 0 = no growth, -100 = all killed)
Settings in all cases: 10 µM unless noted
SK-MEL-2 melanoma = test system: SK-MEL-2 melanoma
EKVX NSCLC = test system: EKVX NSCLC
SN12C renal = test system: SN12C renal
UO-31 renal = test system: UO-31 renal
TK-10 renal = test system: TK-10 renal
ACHN renal = test system: ACHN renal
CAKI-1 renal = test system: CAKI-1 renal
A498 renal = test system: A498 renal
MOLT-4 leukemia = test system: MOLT-4 leukemia
SR leukemia = test system: SR leukemia
RPMI-8226 leukemia = test system: RPMI-8226 leukemia
OVCAR-8 ovarian = test system: OVCAR-8 ovarian
OVCAR-5 ovarian = test system: OVCAR-5 ovarian
OVCAR-4 ovarian = test system: OVCAR-4 ovarian
SK-OV-3 ovarian = test system: SK-OV-3 ovarian
IGROV1 ovarian = test system: IGROV1 ovarian
OVCAR-3 ovarian = test system: OVCAR-3 ovarian
HS 578T breast = test system: HS 578T breast
NCI/ADR-RES ovarian = test system: NCI/ADR-RES ovarian
CCRF-CEM leukemia = test system: CCRF-CEM leukemia

Measured: growth

C/C=C(/C)C(=O)O[C@@H]1CC(C)(C)CC2C34OC(=O)[C@@]21CC[C@@]3(C)[C@]1(C)CCC2C(C)(C)C(=O)CC[C@]2(C)C1C[C@@H]4Cl (some centres undefined)
inactive: SK-MEL-2 melanoma 103% | EKVX NSCLC 92% | SN12C renal 102% | UO-31 renal 84.2% | TK-10 renal 87.2% | ACHN renal 102% | CAKI-1 renal 79.9% | A498 renal 89.7% | MOLT-4 leukemia 99.6% | SR leukemia 108% | RPMI-8226 leukemia 91% | OVCAR-8 ovarian 96% | OVCAR-5 ovarian 95.9% | OVCAR-4 ovarian 96.2% | SK-OV-3 ovarian 99.7% | IGROV1 ovarian 96.8% | OVCAR-3 ovarian 115% | HS 578T breast 99.8% | NCI/ADR-RES ovarian 106%

Cc1ccc(-c2nc3nc(-c4ccccc4)nc(N4CCN(S(=O)(=O)c5ccccc5)CC4)c3o2)cc1
inactive: SK-MEL-2 melanoma 76.9% | EKVX NSCLC 96.1% | SN12C renal 94.3% | UO-31 renal 99.2% | TK-10 renal 79.1% | ACHN renal 72% | CAKI-1 renal 84% | A498 renal 99.3% | CCRF-CEM leukemia 108% | MOLT-4 leukemia 102% | SR leukemia 104% | OVCAR-8 ovarian 75.5% | OVCAR-5 ovarian 99% | OVCAR-4 ovarian 99.6% | SK-OV-3 ovarian 77.4% | IGROV1 ovarian 89.2% | OVCAR-3 ovarian 93% | HS 578T breast 43.1% | NCI/ADR-RES ovarian 85.7%

O=C([C@H]1C[C@H]1c1ccc(S(F)(F)(F)(F)F)cc1)N1CCN(c2cc(Cl)ccc2C(F)(F)F)CC1
inactive: SK-MEL-2 melanoma 91.7% | EKVX NSCLC 91.9% | SN12C renal 101% | UO-31 renal 67.8% | TK-10 renal 93.6% | ACHN renal 93.4% | CAKI-1 renal 67.3% | A498 renal 94.4% | CCRF-CEM leukemia 96.4% | MOLT-4 leukemia 76.9% | SR leukemia 88.1% | OVCAR-8 ovarian 92.2% | OVCAR-5 ovarian 95.3% | OVCAR-4 ovarian 90.7% | SK-OV-3 ovarian 79.1% | IGROV1 ovarian 73.3% | OVCAR-3 ovarian 100% | HS 578T breast 91.4% | NCI/ADR-RES ovarian 95.5%

[Cu+].[NH-][C@H]1C[N-]C(=O)[C@H]([C@H]2CCN=C(N)N2)[N-]C(=O)/C(=C\NC(N)=O)[N-]C(=O)[C@H](CNC(=O)C[C@@H](N)CCCN)[N-]C(=O)[C@H](CO)[N-]C1=O
inactive: SK-MEL-2 melanoma 108% | EKVX NSCLC 109% | SN12C renal 103% | UO-31 renal 86.8% | TK-10 renal 98.1% | ACHN renal 108% | CAKI-1 renal 87.8% | A498 renal 85.7% | CCRF-CEM leukemia 99.9% | MOLT-4 leukemia 102% | SR leukemia 96.1% | OVCAR-8 ovarian 106% | OVCAR-5 ovarian 113% | OVCAR-4 ovarian 99.9% | SK-OV-3 ovarian 71.3% | IGROV1 ovarian 109% | OVCAR-3 ovarian 104% | HS 578T breast 97% | NCI/ADR-RES ovarian 103%

OCCN1CCN(CC/C=C2\c3ccccc3Sc3ccc(Cl)cc32)CC1
1.43% (active) and 32.3% (inactive): HS 578T breast
inactive: EKVX NSCLC 80.8% and 60.3% | SN12C renal 63% and 64.3% | TK-10 renal 57.7% | ACHN renal 58.5% and 71.1% | CAKI-1 renal 53.5% | A498 renal 45.4% and 60.5% | OVCAR-8 ovarian 79.4% and 86.4% | OVCAR-5 ovarian 41.8% and 63.4% | OVCAR-4 ovarian 71.9% and 128% | SK-OV-3 ovarian 77.8% and 77.2% | IGROV1 ovarian 26.3% | OVCAR-3 ovarian 42.4% and 37.7% | NCI/ADR-RES ovarian 58.2% and 76.6%
-17.7% (active) and 23.8% (inactive): CCRF-CEM leukemia
46.5% (inactive) and -10.9% (active): SK-MEL-2 melanoma
active: MOLT-4 leukemia -52.7% and -10.3%
39.9% (inactive) and 2.89% (active): UO-31 renal

Nc1n[nH]c2cccc(C#Cc3cccc(NC(=O)c4ccc(N5CCOCC5)c(C(F)(F)F)c4)c3)c12
active: SK-MEL-2 melanoma -7.56% | SN12C renal 9.03% | UO-31 renal -31.7% | ACHN renal -0.609% | CAKI-1 renal 9.52% | A498 renal -34.3% | MOLT-4 leukemia 7.67% | RPMI-8226 leukemia -0.476% | OVCAR-5 ovarian 8.26% | SK-OV-3 ovarian 2.24% | IGROV1 ovarian -39.1% | HS 578T breast -11.4%
inactive: EKVX NSCLC 18.4% | TK-10 renal 16.5% | SR leukemia 12.6% | OVCAR-8 ovarian 10.7% | OVCAR-4 ovarian 25.6% | OVCAR-3 ovarian 34.9% | NCI/ADR-RES ovarian 14.4%

COC(=O)[C@H]1Cc2c([nH]c3ccccc23)[C@@H](c2cccs2)N1
inactive: SK-MEL-2 melanoma 97.2% | EKVX NSCLC 96.3% | SN12C renal 102% | UO-31 renal 93% | TK-10 renal 86.7% | ACHN renal 111% | CAKI-1 renal 89.8% | A498 renal 93.2% | CCRF-CEM leukemia 101% | MOLT-4 leukemia 103% | SR leukemia 108% | OVCAR-8 ovarian 104% | OVCAR-5 ovarian 102% | OVCAR-4 ovarian 102% | SK-OV-3 ovarian 102% | IGROV1 ovarian 101% | OVCAR-3 ovarian 111% | HS 578T breast 103% | NCI/ADR-RES ovarian 106%

Cc1nn(-c2nc(-c3cc4ccccc4oc3=O)cs2)c(C)c1N=Nc1ccccc1
inactive: SK-MEL-2 melanoma 113% | EKVX NSCLC 99.8% | SN12C renal 103% | UO-31 renal 79.3% | TK-10 renal 112% | ACHN renal 108% | CAKI-1 renal 89.2% | A498 renal 100% | MOLT-4 leukemia 100% | SR leukemia 90.4% | RPMI-8226 leukemia 101% | OVCAR-8 ovarian 106% | OVCAR-5 ovarian 106% | OVCAR-4 ovarian 102% | SK-OV-3 ovarian 110% | IGROV1 ovarian 105% | OVCAR-3 ovarian 101% | HS 578T breast 108% | NCI/ADR-RES ovarian 104%

CCCn1nc(C(=O)N2CCCCC2)c2c1CCC(N1CCC(c3ccncc3)CC1)C2 (centres undefined)
inactive: SK-MEL-2 melanoma 105% | EKVX NSCLC 100% | SN12C renal 118% | UO-31 renal 92.7% | TK-10 renal 101% | ACHN renal 105% | CAKI-1 renal 95.8% | A498 renal 109% | CCRF-CEM leukemia 101% | MOLT-4 leukemia 108% | SR leukemia 123% | OVCAR-8 ovarian 98.3% | OVCAR-5 ovarian 107% | OVCAR-4 ovarian 103% | SK-OV-3 ovarian 109% | IGROV1 ovarian 113% | OVCAR-3 ovarian 106% | HS 578T breast 103% | NCI/ADR-RES ovarian 101%

CC(=O)c1nn(-c2ccccc2)/c(=N/N=Cc2cn(-c3ccccc3)nc2-c2cc3ccccc3oc2=O)s1
inactive: SK-MEL-2 melanoma 103% | EKVX NSCLC 97.2% | SN12C renal 105% | UO-31 renal 84% | TK-10 renal 103% | ACHN renal 101% | CAKI-1 renal 88.5% | A498 renal 120% | CCRF-CEM leukemia 101% | MOLT-4 leukemia 95.9% | SR leukemia 88.1% | OVCAR-8 ovarian 103% | OVCAR-5 ovarian 106% | OVCAR-4 ovarian 104% | SK-OV-3 ovarian 106% | IGROV1 ovarian 107% | OVCAR-3 ovarian 116% | HS 578T breast 115% | NCI/ADR-RES ovarian 107%

COc1ccc(-c2nnc3n(C)c(=O)c4ccccc4n23)cc1O
active: OVCAR-3 ovarian 0.325%
inactive: SK-MEL-2 melanoma 30.3% | EKVX NSCLC 97.5% | SN12C renal 30.3% | UO-31 renal 52.7% | TK-10 renal 51.4% | ACHN renal 47.5% | CAKI-1 renal 35.2% | A498 renal 21.6% | MOLT-4 leukemia 32.5% | SR leukemia 21.4% | RPMI-8226 leukemia 15.9% | OVCAR-8 ovarian 25.2% | OVCAR-5 ovarian 66% | OVCAR-4 ovarian 53.6% | SK-OV-3 ovarian 14.9% | IGROV1 ovarian 55.7% | HS 578T breast 29.5% | NCI/ADR-RES ovarian 15.5%

Nc1nc2ccccc2c2c(=O)c3ccc(Cl)cc3sc12
inactive: SK-MEL-2 melanoma 106% | EKVX NSCLC 89.2% | SN12C renal 91.3% | UO-31 renal 96.1% | TK-10 renal 130% | ACHN renal 83.6% | CAKI-1 renal 89% | A498 renal 99.7% | CCRF-CEM leukemia 94.5% | MOLT-4 leukemia 93.6% | SR leukemia 84.4% | OVCAR-8 ovarian 103% | OVCAR-5 ovarian 101% | OVCAR-4 ovarian 92.1% | SK-OV-3 ovarian 98.4% | IGROV1 ovarian 102% | OVCAR-3 ovarian 104% | HS 578T breast 89.3% | NCI/ADR-RES ovarian 110%

ON=C1CCCCCCCC1
inactive: SK-MEL-2 melanoma 94.9% and 100% | EKVX NSCLC 108% | SN12C renal 97.2% and 102% | UO-31 renal 79.9% and 85.4% | TK-10 renal 100% | ACHN renal 98.6% and 105% | CAKI-1 renal 105% and 99.8% | A498 renal 102% and 105% | CCRF-CEM leukemia 107% and 101% | MOLT-4 leukemia 101% and 96.2% | SR leukemia 90.9% and 97.5% | OVCAR-8 ovarian 102% and 107% | OVCAR-5 ovarian 103% and 105% | OVCAR-4 ovarian 115% and 113% | SK-OV-3 ovarian 100% and 103% | IGROV1 ovarian 113% and 111% | OVCAR-3 ovarian 111% | HS 578T breast 107% and 108% | NCI/ADR-RES ovarian 103% and 105%

CC1(C)C(N)=Nc2cc(OCCCN3Cc4ccc(OCCc5cn(CC(=O)N6CCC(CCN7CCCC7)CC6)nn5)cc4C3)c(OCC3CC3)cc21
inactive: SK-MEL-2 melanoma 109% | EKVX NSCLC 101% | SN12C renal 96.1% | UO-31 renal 90.8% | TK-10 renal 100% | ACHN renal 103% | CAKI-1 renal 91.2% | A498 renal 104% | MOLT-4 leukemia 99.9% | SR leukemia 115% | RPMI-8226 leukemia 88.8% | OVCAR-8 ovarian 92% | OVCAR-5 ovarian 95% | OVCAR-4 ovarian 94.6% | SK-OV-3 ovarian 105% | IGROV1 ovarian 101% | OVCAR-3 ovarian 114% | HS 578T breast 97.2% | NCI/ADR-RES ovarian 103%

Cc1ccc2[nH]c(=S)[nH]c(=O)c2c1
inactive: SK-MEL-2 melanoma 111% | EKVX NSCLC 104% | SN12C renal 99.9% | UO-31 renal 92.4% | TK-10 renal 85.4% | ACHN renal 101% | CAKI-1 renal 89.7% | A498 renal 94.8% | MOLT-4 leukemia 93.3% | SR leukemia 90.7% | RPMI-8226 leukemia 109% | OVCAR-8 ovarian 104% | OVCAR-5 ovarian 107% | OVCAR-4 ovarian 102% | SK-OV-3 ovarian 105% | IGROV1 ovarian 103% | OVCAR-3 ovarian 105% | HS 578T breast 104% | NCI/ADR-RES ovarian 104%
